In the library only some 3.4% were active in any assay of this set; here they are far more common.
Mcl1-Bid inh – Mcl-1/Bid interaction inhibition. Q07820. TR-FRET Mcl-1/Bid-Dy647 peptide binding, 1536-well. inhibition, % at 21.7 µM. actives 0.97% (n = 220,000);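 active = compounds that cut the binding signal by more than half at the single screening dose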;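 note: His-tagged Mcl-1 with europium anti-His antibody binding Bid BH3 peptide; 0% = Mcl-1 plus peptide wells and 100% = peptide-only wells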
Target sequence (Q07820 whole entry, looked up): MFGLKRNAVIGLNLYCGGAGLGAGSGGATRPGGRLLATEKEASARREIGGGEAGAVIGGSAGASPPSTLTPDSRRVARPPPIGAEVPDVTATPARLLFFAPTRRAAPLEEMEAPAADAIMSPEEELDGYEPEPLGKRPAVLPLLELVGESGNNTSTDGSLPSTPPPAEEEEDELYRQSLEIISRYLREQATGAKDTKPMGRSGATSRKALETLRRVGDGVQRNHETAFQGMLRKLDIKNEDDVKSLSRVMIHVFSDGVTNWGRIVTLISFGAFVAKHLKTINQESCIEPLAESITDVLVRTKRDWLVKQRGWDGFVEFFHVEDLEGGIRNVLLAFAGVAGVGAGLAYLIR
NCF1 inh – blocks human p47phox regulatory protein of NADPH oxidases. P14598. p47phox/p22phox peptide binding, fluorescence polarization, 2 h. inhibition, % at 24.7 µM. actives 0.53% (n = 220,000);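 note: 0% = p47phox with labelled peptide and 100% = labelled peptide alone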
eIF4E-4G inh – eIF4E/eIF4G interaction inhibition in translation initiation; P63073+Q04637; TR-FRET eIF4E-eIF4GI(517-606) binding, 2 h; inhibition, % at 21.7 µM; actives 0.37% (n = 220,000); AID 782;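 note: 0% = full FRET control wells and 100% = background wells lacking eIF4GI fragment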
Mcl1-Noxa inh – disrupts binding of human Mcl-1 to Noxa peptide | actives 1.5% (n = 220,000) | TR-FRET Mcl-1/Noxa peptide binding, 2 h | Q07820 | inhibition, % at 21.7 µM | AID 1022;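 active = compounds that cut the protein-peptide binding signal by more than 50% relative to plate controls in a single-dose test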;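 note: His-tagged Mcl-1 with rhodamine Noxa BH3 peptide and terbium anti-His antibody; 0% = Mcl-1 plus Noxa peptide wells and 100% = peptide-only wells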
Mcl-1 Bim block – disrupts Bim peptide binding to human Mcl-1. Bead-based flow cytometry, Bim peptide-Mcl-1 binding. inhibition, % at 10 µM. actives 0.1% (n = 190,000). AID 1009; in the data active = inhibition above about 40%;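 note: 0% = no compound tracer wells and 100% = peptide blocker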
14-3-3 Bad inh – disrupts binding of bovine 14-3-3 zeta to phospho-Bad peptide; P63103; TR-FRET 14-3-3zeta/Dy647-pBad peptide displacement, 1 h; inhibition, % at 21.7 µM; actives 0.71% (n = 220,000);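 active = inhibition above about 70%, limit read from the data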;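 note: 0% = full 14-3-3 plus peptide FRET controls and 100% = background without 14-3-3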
Target sequence (P63103 whole entry, looked up): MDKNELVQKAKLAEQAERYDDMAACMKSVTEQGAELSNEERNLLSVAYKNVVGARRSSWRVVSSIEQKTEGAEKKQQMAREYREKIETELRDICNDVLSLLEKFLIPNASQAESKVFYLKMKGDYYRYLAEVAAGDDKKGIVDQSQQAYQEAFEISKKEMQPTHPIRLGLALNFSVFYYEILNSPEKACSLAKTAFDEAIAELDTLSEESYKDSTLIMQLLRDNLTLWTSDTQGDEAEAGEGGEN
* = called active by the depositor; · = no result shown; [ ] = another dose, or the depositor's remark.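 Rule for the calls, unless noted: active = inhibition above about 30% (limit read from the data); inactive = the rest.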

SMILES	Mcl1-Bid inh	NCF1 inh	eIF4E-4G inh	Mcl1-Noxa inh	Mcl-1 Bim block	14-3-3 Bad inh
CC(=O)Oc1cc2cccc(OC(C)=O)c(=O)c2c(OC(C)=O)c1OC(C)=O	-55	1	11	66*	3	75*
CCCN(CCC)S(=O)(=O)c1cccc(C(=O)Nc2ccc3c(c2)OCO3)c1	-19	165*	0	-4	0	4
CC1CN(C2=NC(=O)/C(=C/c3ccncc3)S2)CC(C)O1 (stereo not given)	-22	-9	0	-19	·	-7
CCCC1(C)NC(=O)c2ccccc2O1 (stereo not given)	-9	2	1	-14	0	-7
COCCN(C(=O)Cc1cccs1)c1nnc(-c2ccncc2)s1	-48	-70	-4	21	-2	82*
O=C(CCl)Nc1ccc(N2CCCCCC2)cc1	-47	5	16	38	0	-3
COc1ccc(-n2c(Cc3cccn3C)nnc2SCC(=O)Nc2ccccc2)cc1	-42	-24	3	15	0	2
Cc1ccc(P(=O)(O)c2ccc(C)cc2)cc1	1	65*	·	17	-2	·
CC(C)c1ccc(C(=O)N2CCN(c3cnn(C)c(=O)c3Cl)CC2)cc1	-24	-1	-2	42	0	-7
CCOC(=O)C1=C(C)OC(N)=C(C#N)C1c1cc(C)sc1C (stereo not given)	-30	-12	7	6	-3	-1
COc1cc(-c2nc3ccc4ccccc4c3c3c2CCC3)cc(OC)c1O	0	-3	4	47	0	0
CCSCc1nnc(SCC(=O)Nc2nc(C)cs2)n1C	-16	4	-1	0	-2	0
Cn1cc([N+](=O)[O-])c(C(=O)Nc2ccc(-c3nc4ccccc4o3)cc2)n1	-3	-16	-11	12	·	6
O=C(Nc1cc(C(F)(F)F)cc(C(F)(F)F)c1)Nc1cnn(-c2ccc([N+](=O)[O-])cc2)c1C(F)(F)F	-11	-19	4	-1	·	3
COc1ccc(C(CC(=O)N2CCCC(C)C2)c2c(OC)cc(OC)c3c(-c4ccccc4)cc(=O)oc23)cc1 (stereo not given)	-103	-4	26	59*	·	24
COc1ccc(/C=N/Nc2nc(Nc3ccccc3)nc(N3CCCCC3)n2)c(OC)c1	1	-1	-4	17	-4	-18
COc1cc(C(=O)NC2CCCNC2)cc(OC)c1OC (stereo not given)	-6	-16	3	-14	0	2
COc1ccc(-n2c(Cc3cccn3C)nnc2SCC(=O)NCc2ccccc2Cl)cc1	65*	-11	8	-6	-1	5
COc1ccc(/C=C2\C(=O)N(c3c(Cl)cc(Cl)cc3Cl)N=C2NC(=O)c2cccc([N+](=O)[O-])c2)cc1	24	-7	7	106*	0	2
O=c1[nH]c2ccccc2c(O)c1-c1ccccc1[N+](=O)[O-]	-5	-2	2	0	-4	-12
COc1ccc(C(=O)Nc2ccccc2C(N)=O)cc1	5	-11	100*[fluorescence artefact?]	-7	-4	27
CC(=O)NNC(=O)c1sc(=S)n2c1[nH]c(=O)c1sccc12	-20	8	3	68*	-7	-6
CCOC(=O)COc1cnc2ccccc2n1	-22	-10	6	3	-5	29
COc1ccc2nc(C)cc(SCC(=O)Nc3c(C)cccc3C)c2c1	68*	25	13	-7	-2	41
Cn1nc([N+](=O)[O-])c(C(C#N)c2ccccn2)c(Cl)c1=O (stereo not given)	-26	-3	10	5	-1	-13
SMILES	Mcl1-Bid inh	NCF1 inh	eIF4E-4G inh	Mcl1-Noxa inh	Mcl-1 Bim block	14-3-3 Bad inh
Nc1nc(COc2ccccc2C=O)nc(Nc2ccccc2)n1	10	-3	97*	4	·	9
O=C(c1cccn2c(=O)c3cc(Cl)ccc3nc12)N1CCN(Cc2ccc3c(c2)OCO3)CC1	-9	2	46*[fluorescence artefact?]	17	0	5
O=C1c2ccccc2C(=O)N1CCCOCc1c[nH]c(=O)[nH]c1=O	4	-11	-2	-11	-4	12
O=C(N/N=C/c1ccc(Br)s1)c1ccc([N+](=O)[O-])cc1	22	5	16	48	-20	71*
CC1(NC(=S)Nc2ccccc2)CCS(=O)(=O)C1 (stereo not given)	-34	-5	1	-6	·	-6
O=C(Cn1c(C(F)(F)F)nc2ccccc21)c1ccc(Br)cc1	-2	2	-1	-11	0	0
COc1ccc(C(=O)N=c2c(C#N)cc3c(=O)n4cccc(C)c4nc3n2Cc2ccco2)cc1	20	-19	0	77*	-3	-8
CCOc1ccc2nc(N3C(=O)CNC3=S)sc2c1	-35	-9	2	-108	·	-1
O=C(NCCCN1CCOCC1)c1cccc(S(=O)(=O)Nc2cc(Cl)ccc2Cl)c1	8	-3	-1	8	0	0
C#Cc1ccc([C@@H]2C=C(C(=O)NC3CC3)O[C@H](OCCCCO)C2)cc1	-23	-14	97*	-2	·	-4
Cc1cc(NS(=O)(=O)c2ccc(NC(=O)Cc3cccs3)cc2)no1	-30	-11	-1	19	-2	4
CC(C)C(c1nnnn1C(C)(C)C)N1CCOCC1 (stereo not given)	19	-16	3	21	-3	71*
Cc1c(C(=O)Oc2ccc(-c3cnc4ccccc4n3)cc2)cccc1[N+](=O)[O-]	50	17	5	67*	-8	21
O=C1OCCN1C(=O)[C@H]1[C@H](c2ccc(F)cc2)C(c2ccc(F)cc2)=NN1c1ccccc1	0	-8	4	-17	60*	3
COc1ccc(C2Nc3ccccc3C(=O)N2O)cc1OC (stereo not given)	93*	7	-10	-1	-3	-6
CCOc1cccc2c1OC1(C)CC2NC(=O)N1Cc1ccccc1 (stereo not given)	-1	60*	-2	7	-3	1
O=c1nc2c(O)cccn2c2c1c(=O)[nH]c1ccccc12	-83	-7	9	61*	21	2
O=C(CCCN1C(=O)c2cccc3cccc(c23)C1=O)NC1CCS(=O)(=O)C1 (stereo not given)	-11	-9	0	8	-2	-4
CCN(CC)CCCNC(=O)CC1Sc2ccccc2NC1=O (stereo not given)	-10	-4	32*	19	-3	-8
COc1ccc(C(=O)Nc2nc3c(s2)Cc2cc(OC)ccc2-3)cc1	55*	16	3	86*	0	59
CC(N=C1NC(C)(C)Cc2ccccc21)C(=O)O (stereo not given)	-9	2	4	-4	1	91*
COc1ccc(C(CC(=O)N2CCCC2)c2c(OC)cc(OC)c3c(-c4ccccc4)cc(=O)oc23)cc1 (stereo not given)	-111	-9	34*	87*	·	40
COC(=O)CSc1nc(-c2ccc(C)cc2)c2c(c1C#N)CCCC2	61*	-8	11	-17	-6	2
Nc1c(C(=O)NCc2ccco2)sc2nc3c(cc12)C(=O)CCC3	-45	-17	32*[fluorescence artefact?]	88*	11	10
